The results in this text go back to PubChem BioAssay AID504467 (National Center for Advancing Translational Sciences (NCATS), 2011).

The structures appear in SMILES notation. In all, about 330,000 compounds went through this assay and about 7,700 (2.3%) were called active. Another 26% or so got no clear call; they are omitted. The sample holds actives, similar compounds and a random draw of the others, so the mix is not that of the screen. Unmarked numbers belong to inactive results. Calls come from the whole dose curve; as a rule, active = well fitted inhibition curve with a large enough effect; inconclusive = small, poorly fitted or top-dose-only effect, or effect the other way; inactive = flat fitted curve, though single readings scatter.
% is set by controls: 0 for no effect and ±100 for the full control effect; potency is the fitted concentration of half-maximal effect.

A short description of this experiment: qHTS screen for small molecules that inhibit ELG1-dependent DNA repair in human embryonic kidney (HEK293T) cells expressing luciferase-tagged ELG1. Note: nearly all actives have a fitted effect of over 55% in size. The following applies: HEK293T ELG1-luciferase reporter, luminescence, 16 h, DNA damage induced by 5-fluorouridine; series mostly up to 46.1 µM; activity change, negative = inhibition: at the top concentration. The method, boiled down:
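HEK293T cells expressing luciferase-tagged ELG1 (2,000/well) received 5-Fluorouridine plus compound or DMSO for 16 hr at 37 °C. Luciferase was read by ONE-Glo luminescence after 30 min at room temperature.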
As to `CC1CCc2[nH]c3ccc(C(=O)N(C)CC(=O)Nc4cccc(F)c4)cc3c2C1` (stereo unspecified), the “activity change, negative = inhibition” value was -15.3%.
For `CC(OC(=O)CNC(=O)c1ccco1)C(=O)Nc1ccc(Cl)cn1` (stereo unspecified), the “activity change, negative = inhibition” value was 24.7%.
Regarding `CCn1c(SCC(=O)NNC(=O)c2ccc(OC)cc2)nnc1C(C)C`, the “activity change, negative = inhibition” value is 0%.
On to `Cc1ccc(C(=O)NCC(=O)O)cc1S(=O)(=O)N1CCCCC1`, for which the “activity change, negative = inhibition” value is 12.5%.
Take `O=C(CNC(=O)C1COc2ccccc2O1)N/N=C/c1cc(Br)c(O)c(Br)c1` (stereo unspecified): the “activity change, negative = inhibition” value was -3.97%.
As to `CCN([C@H](CO)C(C)C)S(=O)(=O)c1ccccc1Br`, the “activity change, negative = inhibition” value was 5.25%.
Same read-out and setting: under `COc1ccc(S(=O)(=O)N2CCOCC2)cc1NC(=O)CSc1nnc(NC2CC2)s1` stands 12.9%.
Consider `O=C(c1c(Cl)cccc1Cl)N1CCN(c2cccc3[nH]ccc23)CC1`, for which the Potency was 18.3 µM (active).
Take `CCC(=O)Nc1ccc(C(=O)N2CCN(C(=O)c3ccco3)CC2)cc1`: the “activity change, negative = inhibition” value is -22.8%.
Turning to `FC(F)(F)c1nc(-c2ccccc2)ncc1-c1nnnn1-c1ccccc1`, the Potency was 20.6 µM (active).
Turning to `Nc1cc(N)nc(SCC(=O)Nc2cccc(S(=O)(=O)N3CCCCC3)c2)n1`, the “activity change, negative = inhibition” value is -0.272%.
Consider `O=C(CCN1C(=O)[C@@H]2Cc3ccccc3CN2C1=O)NCCc1ccccc1`, for which the “activity change, negative = inhibition” value was -2.64%.
On to `Cn1c(=O)c2c(nc(NCCNC(=O)c3ccco3)n2Cc2ccccc2F)n(C)c1=O`, for which the “activity change, negative = inhibition” value is -4.05%.
In the case of `Cc1nn(C)c(C)c1NS(=O)(=O)c1ccc(OC(F)(F)F)cc1`, the “activity change, negative = inhibition” value was 0.543%.
The same measure, in the same setting: under `Cc1noc(C)c1C(=O)OC(C)C(=O)Nc1ccc2c(c1)OCO2` (stereo unspecified) stands 0.0047%; under `CS(=O)(=O)c1ccc2nc(NC(=O)CN3CCCCCC3)sc2c1`, 10.2%.
As for `COc1ccc(Nc2cc(=O)oc3ccccc23)cc1`, the Potency was 4.61 µM (active).
On to `CN1CCN(Cc2nc3c(c(=O)n(C)c(=O)n3C)n2Cc2cccc3ccccc23)CC1`, for which the “activity change, negative = inhibition” value is -2.34%.
For `Cc1ccc(NC(=O)CCCNC(=O)c2ccc(Cl)cc2)cc1S(=O)(=O)N1CCOCC1`, the “activity change, negative = inhibition” value is -8.87%.
Turning to `O=C(CN1C(=O)c2ccccc2S1(=O)=O)NC1CCCCC1`, the “activity change, negative = inhibition” value was 11%.
For `C=CCOC(=O)C1=C(C)NC(C)=C(C(=O)OCC=C)C1c1cccs1`, the “activity change, negative = inhibition” value was -9.34%.
`COc1ccc(NC(=O)C2CCC(CNc3c(N4CCCCC4)c(=O)c3=O)CC2)c(OC)c1` (stereo unspecified): the Potency is 7.3 µM (active).
For the compound `CC1CC(C)CN(CCOc2cccc3ccccc23)C1` (stereo unspecified), the “activity change, negative = inhibition” value was 2.83%.
Take `O=[N+]([O-])c1cc(Br)c(O)c(/C=N/Nc2nc3ccccc3s2)c1`: the Potency was 4.11 µM (active).
As for `COc1cc(SC)ccc1C(=O)N(Cc1ccccc1)c1ccccc1`, the “activity change, negative = inhibition” value is -10.4%.
Still for that read-out and setting: under `CCOC(=O)[C@@H]1[C@H]2COc3ccc(Br)cc3[C@H]2N2C(=O)N(c3ccc(C)cc3)C(=O)[C@@]12C` stands -1.2%.
